Out of some 290,000 compounds screened, about 3,000 (1%) were called active. No stated cut-off is given here; in the data, active means inhibition mostly above about 36% (no sharp cut-off); inactive means mostly below about 34%. The list comes from a sample in which actives are over-represented; it also holds similar structures and randomly drawn compounds.
Test: NOD1 signaling inhibitors, primary screen, cell-based, luminescence, uHTS (AID 1578);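 further: HEK-293T reporter cells stimulated with the NOD1 agonist gamma-tri-DAP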
Conditions: NOD1-driven NF-kB luciferase reporter cells, at 4 µM, stronger effect = higher value
In the case of `CCOc1ccccc1Nc1ncnc2ccc(Br)cc12`, the inhibition is reported as -11.1% (inactive). In the case of `Cc1ccc(N(CCC#N)C(=O)CCl)cc1C`, the inhibition is reported as 97.7% (active). With `O=C(NCc1ccc2c(c1)OCO2)c1nc(S(=O)(=O)Cc2ccccc2)ncc1Cl` the inhibition was 16.2% (inactive). For `CCN(c1ccccc1)S(=O)(=O)c1cccc(C(=O)N2CCN(S(=O)(=O)c3ccccc3)CC2)c1`, the inhibition was -20.1% (inactive). In the case of `COc1cccc(/C=N/Nc2ncccc2[N+](=O)[O-])c1OC`, the inhibition is reported as 39.6% (active). In the case of `COc1cc(CNc2cccc(C(=O)O)c2)cc(Br)c1OCC(=O)NC(C)(C)C`, the inhibition is reported as 94.3% (active). In the case of `O=C(COC(=O)c1cccc(O)c1)NCc1ccc2c(c1)OCO2`, the inhibition is reported as -14.3% (inactive). In the case of `O=c1ccc(-c2ccccc2)n[nH]1`, the inhibition is reported as -29% (inactive). In the case of `COc1cccc2c1C(=O)c1c(O)c3c(c(O)c1C2=O)C[C@@](O)(C(C)=O)C[C@@H]3O[C@H]1C[C@H](N)[C@H](O)[C@H](C)O1`, the inhibition is reported as 108% (active). With `O=S(=O)(c1ccccc1)N1CCC2(CC1)OCCO2` the inhibition was -41.5% (inactive). In the case of `CN1/C(=C\C(=O)C[n+]2cccc(C(N)=O)c2)C(C)(C)c2ccccc21`, the inhibition is reported as 7.7% (inactive). With `CC1=C(C(=O)OCc2ccccc2)C(c2cccc([N+](=O)[O-])c2)NC(=O)N1` (stereo not given) the inhibition was 13.3% (inactive). In the case of `CCCC(=O)NC(=S)Nc1cccc(Cl)c1N1CCCCC1`, the inhibition is reported as -26.4% (inactive). In the case of `CCOC(=O)c1cnc(Nc2nc3ccccc3o2)nc1C`, the inhibition is reported as 78.1% (active). In the case of `N#C/C(=C(/O)c1ccc([N+](=O)[O-])o1)c1nc2ccccc2[nH]1`, the inhibition is reported as -7.3% (inactive). With `O=C(O)c1cc(S(=O)(=O)O)cc(Nc2c3ccccc3nc3ccccc23)c1O` the inhibition was 30.7% (active). For `CCOc1ccc(NS(=O)(=O)c2ccc(NC(=O)C3CC3)cc2)cc1`, the inhibition was 23.9% (inactive). For `Cc1ccc(C)c(NC(=O)CCN2CC(C)OC(C)C2)c1` (stereo not given), the inhibition was -8.9% (inactive). With `O=C1/C(=C/c2cccnc2)CCc2c1[nH]c1ccccc21` the inhibition was 82% (active). With `FC(F)(F)c1cc(-c2ccccc2)nc(N2CCCCC2)n1` the inhibition was 8.3% (inactive). In the case of `Nc1nonc1-n1nnc(C(=O)N/N=C/c2ccccc2)c1CN1CCc2ccccc21`, the inhibition is reported as -21.6% (inactive). In the case of `CCN1/C(=C/c2ccc3ccccc3[n+]2CCCS(=O)(=O)[O-])C=Cc2cc(C)ccc21`, the inhibition is reported as -1.5% (inactive). With `O=C(/C=C\Nc1ccc2c(c1)OCO2)c1ccc2c(c1)OCO2` the inhibition was -48.7% (inactive). With `Cc1ccc(OCCSCc2nnc(NC(=O)Nc3cccc(Cl)c3)s2)cc1` the inhibition was 13.6% (inactive). In the case of `COc1cc(O)c(C(=O)/C=C/c2ccccc2)c(OC)c1`, the inhibition is reported as 1.3% (inactive). With `CCc1nc(SCC(=O)Nc2ccccc2C(=O)OC)n[nH]1` the inhibition was -16.5% (inactive). With `CC(=O)/C(C#N)=C1\NC(=O)C(Cc2ccc(C)c(Cl)c2)S1` (stereo not given) the inhibition was 26.5% (inactive). With `Nc1nc(Nc2ccc(Cl)cc2)nc(NCCO)c1[N+](=O)[O-]` the inhibition was 3% (inactive). In the case of `Cc1cc(C)nc(N(C#N)S(=O)(=O)c2ccccc2)n1`, the inhibition is reported as 9.1% (inactive). For `COc1ccc(NC(=O)CSc2nn3c(=O)c(C)nnc3s2)cc1`, the inhibition was -19.6% (inactive). In the case of `Cc1ccc(C)c(N2CCN(CCCNC(=O)Cn3cc4c(n3)CCC(C)C4)CC2)c1` (stereo not given), the inhibition is reported as -16.2% (inactive). In the case of `CC1CC(=O)C2=C(C1)Nc1ccccc1N=C2` (stereo not given), the inhibition is reported as 11.1% (inactive). With `CCCCN(Cc1ccccc1)c1ncnc2nc[nH]c12` the inhibition was -41% (inactive). With `CCOc1ccc(NC(=O)c2cnsn2)cc1` the inhibition was -6.3% (inactive). With `O=C(C1=NN[C@@H]2C(=O)N(c3ccccc3C(F)(F)F)C(=O)[C@H]12)c1cnccn1` the inhibition was -13.1% (inactive). With `O=S(=O)(c1cc(F)ccc1F)N1CCN2CCCC2C1` (stereo not given) the inhibition was 50.7% (inactive). For `CCNS(=O)(=O)c1ccc(CCC(=O)Nc2cc(Cl)ccc2Oc2ccccc2)cc1`, the inhibition was 34% (inactive). For `ON=C1c2cc(OCCN3CCCCC3)ccc2-c2ccc(OCCN3CCCCC3)cc21`, the inhibition was 0.3% (inactive). For `COc1ccccc1Nc1nc(-c2c(C)nc3ncccn23)cs1`, the inhibition was 61.6% (active). In the case of `CCCCS(=O)(=O)N1CCN(S(=O)(=O)c2ccc(Cl)s2)CC1`, the inhibition is reported as -11% (inactive). With `O=[N+]([O-])c1ccc(CN2CCCCCC2)cc1` the inhibition was -21% (inactive). In the case of `COCCCn1c(SCC(=O)Nc2ccc(C(C)=O)cc2)nc2ccccc2c1=O`, the inhibition is reported as -25.3% (inactive). In the case of `COc1cc(/C=C/c2cc(C(F)(F)F)[nH]c(=O)n2)cc(OC)c1OC`, the inhibition is reported as 86.7% (active). In the case of `CC(Oc1ccc([N+](=O)[O-])cc1)C(=O)NCCCN1CCOCC1` (stereo not given), the inhibition is reported as -6.2% (inactive). In the case of `CCC(=O)N1N=C(c2cccs2)CC1c1ccc(C)cc1` (stereo not given), the inhibition is reported as 1.5% (inactive). For `CCOc1ccccc1NC(=O)CSc1nc2c(c(=O)n1C)SC(C)C2` (stereo not given), the inhibition was -16.7% (inactive). With `CC(C)(C)c1[nH]nc2c1C(c1ccsc1)C(C#N)=C(N)O2` (stereo not given) the inhibition was 59.2% (active). For `CN(Cc1ccccc1)S(=O)(=O)c1ccc(Cl)c(C(=O)NCc2ccc3c(c2)OCO3)c1`, the inhibition was -8.3% (inactive). In the case of `Nc1ccc2nc(SCc3ccccc3F)sc2c1`, the inhibition is reported as -8.7% (inactive). For `CC(CCN1CCOCC1)c1ccccc1` (stereo not given), the inhibition was -28% (inactive). For `CCOc1ccc(NC(=O)c2cc(=O)[nH]c3ccccc23)cc1`, the inhibition was -21.6% (inactive). With `Cc1ccc(S(=O)(=O)Nc2ccccc2-c2ccccc2)cc1` the inhibition was 18.4% (inactive). For `Cc1cccc(C)c1NC(=O)CCCSc1nnnn1C`, the inhibition was -22.8% (inactive). In the case of `COc1cc(C(=O)NC2CC(C)(C)Cc3c2cnn3-c2ccccc2)cc(OC)c1OC` (stereo not given), the inhibition is reported as -14.3% (inactive). In the case of `C=C1C(C(=O)Nc2ccc(F)cc2)C1C(=O)Nc1ccc(F)cc1` (stereo not given), the inhibition is reported as 3.1% (inactive). In the case of `CN1C(=O)c2cccc(NC(=O)Cc3ccccc3)c2C1=O`, the inhibition is reported as 5.1% (inactive). With `S=C(NCc1ccc(Cl)cc1)NN1CCOCC1` the inhibition was -24.6% (inactive). In the case of `CC(=O)Nc1c(C(=O)O)oc2ccc(Cl)cc12`, the inhibition is reported as 2.5% (inactive). For `O=C(NCc1nc(-c2ccc(C(F)(F)F)cc2)no1)Nc1ccc(OC(F)(F)F)cc1`, the inhibition was 5.1% (inactive). In the case of `O=C(COc1ccc(Cl)cc1Cl)NNC(=S)NC(=O)c1ccco1`, the inhibition is reported as -10.8% (inactive).
